Test results reported in PubChem BioAssay (NCATS).
Inconclusive results are not listed. Active and inactive are the calls of the source. Unless noted, calls follow the shape of the dose curve; as a rule, active = well fitted curve in the direction sought with a large enough effect; inconclusive = small, poorly fitted or top-dose-only effect, or another doubt; inactive = no such curve, though single readings can be large; an effect the other way counts as inactive or inconclusive.

Assays:
[1] = Cell Viability - BJ (AID 421; calls by dose curve;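 also: potency is read from the fitted curve at half-maximal effect; cells exposed to compound for 40 hours at 37 °C before readout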); details: BJ fibroblast viability, qHTS
How it was run: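 Quantitative HTS: ATP depletion in BJ cells after 40 hr compound exposure in complete culture medium, detected with CellTiter-Glo; AC50 from standard Hill fits.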

[2] = Cell Viability - N2a (AID 540); details: N2a mouse neuroblastoma cell viability; activity change, negative = cytotoxicity: at 92.2 µM (top of the series);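 also: plate controls were DMSO alone for no effect and tamoxifen control for full effect; nearly all actives have a fitted effect of over 45% in size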
How it was run: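 Mouse neuroblastoma N2a cells (1500/well) were preincubated 5 hr at 37 °C, then exposed to compounds for 40 hr at 37 °C in complete medium. Viability was read as intracellular ATP by CellTiter-Glo luminescence; AC50 from Hill fits.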

[3] = Cellular Toxicity (caspase-3) HepG2 (AID 654); details: HepG2 caspase-3 activation, luminescence, 0% = DMSO only, 100% = tamoxifen; series mostly up to 92.2 µM;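 also: cells exposed to compound for 16 hours before reading; 0% = DMSO alone and 100% = caspase signal from 100 µM tamoxifen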
How it was run: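 HepG2 cells (1500/well) in complete medium were treated with compounds for 16 hr at 37 °C. Caspase-3/7 activity was then read as luminescence from peptide-aminoluciferin cleavage. AC50 came from Hill fits, normalized to DMSO and 100 uM tamoxifen.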

[4] = Cellular Toxicity (caspase-3) Jurkat (AID 655); details: Jurkat caspase-3 activation, luminescence; caspase-3 activation: at 92.2 µM (top of the series), DMSO = 0%, tamoxifen = 100%;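 also: cells exposed to compound for 16 h at 37 °C before reading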
How it was run: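 Luminescent caspase-3/7 readout (aminoluciferin substrate cleavage) in human T-cell leukemia Jurkat cells after 16 hr compound exposure. Concentration-response normalized to DMSO and 100 uM tamoxifen; AC50 by standard Hill equation.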

[5] = Cellular Toxicity (caspase-3) HUV-EC-C (AID 656); details: HUV-EC-C cells, caspase-3 activation (apoptosis), vehicle = 0, 100 µM tamoxifen = 100%; series mostly up to 92.2 µM
How it was run: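 Luminescent caspase-3/7 activation (aminoluciferin substrate cleavage) in HUV-EC-C cells after 16 hr compound exposure, 37°C. Signal normalized to DMSO basal and 100 uM tamoxifen as 100%; AC50 from concentration-response fitted with the Hill equation.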

[6] = Cellular Toxicity (caspase-3) BJ (AID 658); details: BJ fibroblasts, luminescence, normalized: DMSO 0%, staurosporine 100%; series mostly up to 91.7 µM;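 also: 0% = DMSO basal and 100% = 10 µM staurosporine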
How it was run: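 BJ human foreskin fibroblasts, 1000 cells/well, treated 16 hours at 37 °C in complete medium; caspase 3/7 activity by Caspase-Glo luminescence after 1 hr at room temperature. Normalized to DMSO and 10 uM staurosporine; AC50 from Hill fits.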

[7] = Cellular Toxicity (caspase-3) NIH 3T3 (AID 666); details: NIH 3T3 caspase-3 activation, apoptosis/toxicity; series mostly up to 92.2 µM;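 also: caspase signal read after 16 h compound exposure; 0% = DMSO basal and 100% = 100 µM tamoxifen stimulation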
How it was run: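 Mouse NIH 3T3 fibroblasts (1000 cells/well) were treated with compound for 16 hr at 37°C in complete medium; caspase-3/7 activity was read by Caspase-Glo luminescence. Normalized to DMSO and 100 uM tamoxifen; AC50 from Hill fits.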

[8] = target: Cytochrome P450 3A4 (Homo sapiens) (UniProt P08684); assay: qHTS Assay for Inhibitors and Substrates of Cytochrome P450 3A4 (AID 884); details: recombinant CYP3A4, Luciferin-PPXE luminescence; series mostly up to 57.1 µM; also: % is scaled to controls: 0 for no effect and ±100 for the full control effect; nearly all actives have a fitted effect of over 50% in size
How it was run: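 20 nM human CYP3A4 with 25 uM Luciferin-PPXE (at KM) in 200 mM KPO4, preincubated 10 min with compound; NADPH regeneration started a 60 min RT reaction. Luciferin detected by luminescence, normalized to 57 uM ketoconazole as full inhibition.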

[9] = MultiTox-Fluor Cytotoxicity Assay - LYMP1-001 - Dead Cells (AID 946); details: LYMP1-001 lymphoblastoid cells, dead-cell protease fluorescence; series mostly up to 92.2 µM;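 also: 0% = DMSO and 100% = tetraoctylammonium bromide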
How it was run: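 In this qHTS, 15 uM tetraoctylammonium bromide defined 100% and DMSO defined basal activity. Lymphoblastoid cells (LYMP1-001, 2500 per well) received compound for 16 hr at 37 C before a fluorogenic dead-cell substrate readout at 485/520 nm.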

[10] = MultiTox-Fluor Cytotoxicity Assay - LYMP1-002 - Live Cells (AID 955); details: LYMP1-002 lymphoblastoid live-cell protease fluorescence viability; series mostly up to 46.1 µM; also: % is scaled to controls: 0 for no effect and ±100 for the full control effect
How it was run: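 Human lymphoblastoid LYMP1-002 cells, 2500/well in complete medium, rested 5 hr at 37 C, then exposed to compounds for 16 hr at 37 C. Live-cell protease cleavage of GF-AFC read by fluorescence (Ex/Em 405/510) after 60 min at room temperature; AC50 from Hill fits.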

[11] = MultiTox-Fluor Cytotoxicity Assay - LYMP1-002 - Dead Cells (AID 960); details: LYMP1-002 lymphoblastoid cells, dead-cell protease fluorescence; series mostly up to 46.1 µM;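 also: 0% = DMSO and 100% = tetraoctylammonium bromide; nearly all actives have a fitted effect of over 60% in size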
How it was run: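 Human lymphoblastoid cells (LYMP1-002), 2500/well in complete medium, were exposed to compounds for 16 hr at 37 C. Dead-cell protease activity was read as bis-AAF-R110 fluorescence (Ex/Em 485/520), normalized to DMSO and 15 uM tetraoctylammonium bromide; AC50 from Hill fits.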

[12] = Cell Viability - LYMP2-009 (AID 968); details: LYMP2-009 lymphoblastoid cell viability; series mostly up to 92.2 µM;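 also: 0% = DMSO alone and the full-kill end = tetraoctylammonium bromide at 92 µM; nearly all actives have a fitted effect of over 55% in size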
[13] = Cell Viability - LYMP2-011 (AID 969); details: LYMP2-011 lymphoblastoid cells viability; series mostly up to 92.2 µM;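 also: 0% = DMSO only and full inhibition = 92 µM tetraoctylammonium bromide; nearly all actives have a fitted effect of over 60% in size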
How it was run: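 Human lymphoblastoid cells (2500/well) were plated in complete medium, preincubated 5 hr at 37 C, then exposed to compounds for 24 hr at 37 C. Intracellular ATP was read by CellTiter-Glo luminescence, and AC50 came from Hill-equation concentration-response fits.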

[14] = Cell Viability - LYMP2-021 (AID 974); details: LYMP2-021 lymphoblastoid cells viability; series mostly up to 92.2 µM;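 also: compound exposure lasts 24 hours at 37 °C; % is scaled to controls: 0 for no effect and ±100 for the full control effect; nearly all actives have a fitted effect of over 55% in size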
How it was run: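 Human lymphoblastoid cells (2500/well) were preincubated 5 hr at 37 C, then exposed to compounds for 24 hr at 37 C in complete medium. Intracellular ATP was read by CellTiter-Glo luminescence; AC50 came from Hill-equation fits of concentration-response data.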

[15] = Cell Viability - LYMP2-016 (AID 984); details: LYMP2-016 lymphoblastoid cell viability, qHTS; series mostly up to 92.2 µM; also: % is scaled to controls: 0 for no effect and ±100 for the full control effect; nearly all actives have a fitted effect of over 55% in size
How it was run: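 qHTS, 1536-well: 2500 LYMP2-016 cells/well, 5 hr 37 C, compound added, 24 hr 37 C, CellTiter-Glo 30 min RT, luminescence. Tetraoctylammonium bromide positive control. AC50 via Hill fit.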

[16] = Cell Viability - LYMP2-026 (AID 989); details: LYMP2-026 lymphoblastoid cell viability, qHTS; series mostly up to 92.2 µM; also: % is scaled to controls: 0 for no effect and ±100 for the full control effect; nearly all actives have a fitted effect of over 50% in size
How it was run: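 Human lymphoblastoid cells (2500/well) in complete medium were preincubated 5 hr at 37 C, then exposed to compounds for 24 hr at 37 C. Cellular ATP was read by CellTiter-Glo luminescence; AC50 from Hill-equation fits of concentration-response data.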

[17] = target: Vitamin D3 receptor (Homo sapiens) (UniProt P11473); assay: qHTS assay for small molecule agonists of vitamin D receptor signaling (AID 588543; calls by dose curve;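 also: 0% = DMSO basal and 100% = reference agonist control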); details: HEK293T VDR-UAS-bla, beta-lactamase ratio, 16 h; series mostly up to 76.8 µM
How it was run: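 β-lactamase reporter, VDR-UAS-bla HEK293T, agonist mode. Cells plated 5 h at 37 °C, compound titration 16 h at 37 °C, CCF4 dye 2 h RT, ratio 460/530 nm. Hill fit → EC50, efficacy vs 50 nM 1α,25-(OH)2D3.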

[18] = target: Thyroid hormone receptor beta (Homo sapiens) (UniProt P10828); assay: qHTS assay for small molecule agonists of thyroid hormone receptor beta signaling (AID 588545; calls by dose curve;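 also: 0% = DMSO only and 100% = 10 nM T3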); details: TR-UAS-bla GripTite HEK 293, beta-lactamase ratio, agonist mode, 18 h; series mostly up to 76.7 µM
How it was run: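 Beta-lactamase reporter activity under TR response element control is measured in HEK 293 cells after 18 hrs compound exposure. Signal is ratiometric CCF4 fluorescence, 460/530 nm.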

[19] = Cell Viability - LYMP2-017 (AID 972); details: LYMP2-017 lymphoblastoid cell viability; series mostly up to 92.2 µM; also: % is scaled to controls: 0 for no effect and ±100 for the full control effect; nearly all actives have a fitted effect of over 55% in size
How it was run: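 Human lymphoblastoid cells (2500/well) were seeded in complete medium, held 5 hr at 37 C, then exposed to compounds for 24 hr at 37 C. Intracellular ATP was read by CellTiter-Glo luminescence after 30 min at room temperature, with AC50 values from Hill-equation fits.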

[20] = Cell Viability - HepG2 (AID 433; calls by dose curve;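 also: potency is read from the fitted curve at half-maximal effect; potency for ATP loss meaning cytotoxicity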); details: qHTS
How it was run: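 ATP luminescence (CellTiter-Glo) after 40 h compound exposure, 37 °C, HepG2, 1500 cells/well, complete medium. Normalized: DMSO = basal, 100 uM tamoxifen = 100% inhibition. AC50 via standard Hill equation.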

Sequence of Vitamin D3 receptor (Homo sapiens) (P11473 whole entry, looked up): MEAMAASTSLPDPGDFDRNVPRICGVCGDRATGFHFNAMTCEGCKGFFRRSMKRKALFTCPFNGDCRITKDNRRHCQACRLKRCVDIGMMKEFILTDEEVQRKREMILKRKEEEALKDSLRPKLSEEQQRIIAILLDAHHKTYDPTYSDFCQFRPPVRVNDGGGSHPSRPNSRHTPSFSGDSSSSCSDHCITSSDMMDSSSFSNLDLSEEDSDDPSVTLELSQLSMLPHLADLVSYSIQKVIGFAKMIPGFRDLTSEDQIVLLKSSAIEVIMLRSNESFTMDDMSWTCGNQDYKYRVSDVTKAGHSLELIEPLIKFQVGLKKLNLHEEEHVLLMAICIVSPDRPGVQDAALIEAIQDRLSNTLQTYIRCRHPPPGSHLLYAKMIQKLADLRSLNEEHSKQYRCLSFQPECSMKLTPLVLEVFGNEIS
Sequence of Cytochrome P450 3A4 (Homo sapiens) (P08684 whole entry, looked up): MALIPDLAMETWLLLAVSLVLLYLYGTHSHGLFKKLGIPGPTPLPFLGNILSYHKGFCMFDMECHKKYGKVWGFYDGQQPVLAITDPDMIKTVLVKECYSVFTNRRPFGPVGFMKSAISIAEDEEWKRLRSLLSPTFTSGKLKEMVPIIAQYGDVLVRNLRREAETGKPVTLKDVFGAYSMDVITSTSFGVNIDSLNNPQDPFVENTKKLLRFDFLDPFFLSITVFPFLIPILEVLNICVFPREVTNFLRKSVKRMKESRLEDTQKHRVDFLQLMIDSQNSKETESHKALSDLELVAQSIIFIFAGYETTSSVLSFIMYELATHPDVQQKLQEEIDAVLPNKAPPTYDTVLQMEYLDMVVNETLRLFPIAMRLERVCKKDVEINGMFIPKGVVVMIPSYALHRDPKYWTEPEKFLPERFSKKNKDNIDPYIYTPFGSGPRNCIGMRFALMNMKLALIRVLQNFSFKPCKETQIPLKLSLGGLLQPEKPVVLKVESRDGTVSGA
Sequence of Thyroid hormone receptor beta (Homo sapiens) (P10828 whole entry, looked up): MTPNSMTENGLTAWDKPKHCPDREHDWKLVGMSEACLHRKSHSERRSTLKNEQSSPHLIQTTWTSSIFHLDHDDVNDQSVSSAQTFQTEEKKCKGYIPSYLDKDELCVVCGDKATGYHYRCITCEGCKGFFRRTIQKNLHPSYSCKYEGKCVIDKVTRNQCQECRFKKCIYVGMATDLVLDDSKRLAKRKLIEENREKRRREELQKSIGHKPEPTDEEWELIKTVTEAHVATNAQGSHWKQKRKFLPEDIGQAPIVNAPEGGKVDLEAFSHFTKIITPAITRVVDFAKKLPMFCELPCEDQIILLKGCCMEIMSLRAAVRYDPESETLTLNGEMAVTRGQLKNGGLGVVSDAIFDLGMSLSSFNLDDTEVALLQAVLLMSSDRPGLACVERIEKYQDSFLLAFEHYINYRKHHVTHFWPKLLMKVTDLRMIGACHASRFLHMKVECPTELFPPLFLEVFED

CN(C)c1ccccc1
inactive: Potency [1] > 92 µM | Potency [2] | outcome [3] | caspase-3 activation [4] 0.927% | outcome [5] | outcome [6] | Potency [7] | Potency [8] | outcome [9] | outcome [10] | Potency [11] | Potency [12] | Potency [13] | Potency [14] | Potency [15] | Potency [16] | outcome [17] | Potency [18]

Cl/C=C\Cl
inactive: Potency [1] > 92 µM | Potency [2] | outcome [3] | caspase-3 activation [4] 0.747% | outcome [5] | outcome [6] | Potency [7] | Potency [8] | outcome [10] | Potency [12] | Potency [13] | Potency [19] | Potency [14] | Potency [15] | Potency [16] | outcome [17] | Potency [18]

C=CCBr
inactive: Potency [20] > 92 µM | Potency [2] | outcome [3] | outcome [5] | outcome [6] | Potency [7] | Potency [8] | outcome [9] | outcome [10] | Potency [12] | Potency [13] | Potency [19] | Potency [14] | Potency [15] | Potency [16] | outcome [17] | Potency [18]

CCCCCCCCCCCOC(=O)c1ccccc1C(=O)OCCCCCCCCCCC
inactive: Potency [1] > 92 µM | Potency [20] > 92 µM | Potency [2] | outcome [3] | caspase-3 activation [4] 2.1% | outcome [5] | outcome [6] | Potency [7] | outcome [9] | outcome [10] | Potency [11] | Potency [12] | Potency [13] | Potency [19] | Potency [14] | Potency [15] | Potency [16] | outcome [17] | Potency [18]

O=C(O)CBr
inactive: Potency [1] > 92 µM | Potency [20] > 92 µM | Potency [2] | outcome [3] | caspase-3 activation [4] 2.79% | outcome [5] | outcome [6] | Potency [7] | Potency [8] | outcome [9] | outcome [10] | Potency [12] | Potency [13] | Potency [14] | Potency [15] | Potency [16] | outcome [17] | Potency [18]

CC(C)(C)OOC(=O)c1ccccc1
inactive: Potency [1] > 92 µM | Potency [20] > 92 µM | Potency [2] | outcome [3] | caspase-3 activation [4] 6.04% | outcome [5] | outcome [6] | Potency [8] | outcome [9] | outcome [10] | Potency [11] | Potency [19] | Potency [14] | Potency [15] | Potency [16] | outcome [17] | Potency [18]

Nc1ncc([N+](=O)[O-])s1
inactive: Potency [1] > 92 µM | Potency [20] > 92 µM | Potency [2] | outcome [3] | caspase-3 activation [4] -1.21% | outcome [5] | outcome [6] | Potency [7] | outcome [9] | outcome [10] | Potency [11] | Potency [13] | Potency [19] | Potency [15] | Potency [16] | outcome [17] | Potency [18]

Oc1c(Cl)cccc1Cl
inactive: Potency [20] > 92 µM | Potency [2] | outcome [3] | caspase-3 activation [4] 2.96% | outcome [5] | Potency [7] | Potency [8] | outcome [9] | Potency [11] | Potency [12] | Potency [13] | Potency [19] | Potency [14] | Potency [15] | outcome [17] | Potency [18]

N#CCc1ccccc1
inactive: Potency [1] > 92 µM | Potency [20] > 92 µM | Potency [2] | outcome [3] | outcome [6] | Potency [8] | outcome [10] | Potency [11] | Potency [13] | Potency [19] | Potency [14] | Potency [15] | Potency [16]
